Out of some 52,000 compounds screened, about 4,300 (8.3%) were called active. The sample holds actives, similar compounds and a random draw of the others, so the mix is not that of the screen. Values without a mark were called inactive. Cut-off read from the data, not from the text of the source: active = survival mostly below about 52% (no sharp cut-off); inactive = mostly above about 56%.

For the experiment, the system named is DeltatarO mutant. In words: growth inhibition of S. aureus wild type versus tarO mutant, primary screen, teichoic acid synthesis inhibitors, RN4220, OD600 (AID 463173). Particulars: OD600, 18 h, hits give low values, screened at 18.75 µg/mL (by protocol).
For the compound `Cc1nc2nc(NC(=O)c3ccc(F)cc3)[nH]n2c(=O)c1Cc1ccccc1`, the survival is 101%.
For `CCc1ccccc1NC(=O)CSc1nncn2c1cc1oc(C)cc12` the value was 62%.
Regarding `COc1ccc(-n2c(=O)c3c4c(sc3n(Cc3ccccc3)c2=O)CN(C(C)=O)CC4)cc1OC`, the survival was 67%.
On to `Cc1oc2c(c1C(=O)NCCO)CCCC2`, for which the survival is 85%.
In the case of `Cc1ccc(-n2c(=O)c3ccccc3n(CC(=O)Nc3cccc(C(F)(F)F)c3)c2=O)cc1`, the survival was 63%.
Take `Oc1cccc(Nc2nc(-c3ccccc3)nc3ccccc23)c1`: the survival is 10% (active).
As for `COc1ccc(NC(c2ccc(F)cc2)c2nnc(-c3ccccc3Cl)o2)cc1Cl` (stereo not given), the survival was 78%.
`CC(C)Oc1ccc(CNC(=O)c2ccc3c(c2)N(C)C(=O)C2CCCCN32)cc1` (stereo not given): the survival was 37% (active).
Consider `Cc1ccc2nc(-c3ccc(C)c(NC(=O)CSc4ccc(Cl)cc4)c3)oc2c1`, for which the survival was 85%.
`Cc1cccc(Cn2c(CN3CCCC(C)C3)nc3c2c(=O)n(C)c(=O)n3C)c1` (stereo not given): the survival was 73%.
Turning to `O=C(Nc1ccc(N2CCC(c3ccccc3)C2)c(C(=O)O)c1)c1ccc(Cl)cc1` (stereo not given), the survival is 60%.
Take `O=C1Nc2ccccc2Oc2cc(Oc3cccc(Cl)c3)ccc21`: the survival is 46%.
Regarding `COc1c(C)cc(S(=O)(=O)NCCc2c(C)[nH]c3ccccc23)c(C)c1C`, the survival is 59% (active).
With `O=C(c1ccc2c(c1)N(Cc1ccccc1F)C(=O)c1ccccc1S2=O)N1CCC(Cc2ccccc2)CC1` (stereo not given) the figure was 77%; with `Cc1c(C(=O)N2CCC(C)CC2)c(S(=O)(=O)NCc2ccc(Cl)cc2)c(C)n1C`, 128%.
On to `COc1cccc(C(c2nnnn2CCC(C)C)N2CCN(c3cccc(C)c3C)CC2)c1OC` (stereo not given), for which the survival was 82%.
For `Fc1ccc(-c2ccc(CNCCSc3nnnn3-c3ccccc3)o2)cc1` the value was 28% (active); for `COc1ccc(OCCCCn2c(-c3ccc(Cl)cc3)nc3ccccc3c2=O)cc1`, 34% (active).
Take `CC(=O)N1CCN(C(=O)C(=O)Nc2c3c(nn2-c2ccc(Cl)cc2)CSC3)CC1`: the survival is -1% (active).
On to `CCN1CCCC1CNC(=O)Nc1c[nH]c2ccc(C)cc2c1=O` (stereo not given), for which the survival was 102%.
For the compound `CC(C)c1ccc(C2c3c(-c4ccccc4O)n[nH]c3C(=O)N2Cc2ccncc2)cc1` (stereo not given), the survival was 88%.
Consider `COc1ccc(NC(=O)c2c(C)oc3ccc(O)c(CN4CCCC4)c23)cc1Cl`, for which the survival is 80%.
Take `CC(=O)c1cc(C(=O)Nc2cc(C)cc(C)c2)c2ccccn12`: the survival is 43%.
For the compound `COc1ccc(NC(=O)C2CCCN(S(=O)(=O)c3cccs3)C2)cc1` (stereo not given), the survival is 96%.
Regarding `CCC(=O)Oc1ccc(/C=C(\C#N)c2nc3ccccc3[nH]2)cc1OC`, the survival was 47%.
With `COc1ccc(C(=O)NC(c2ccc(Cl)cc2)c2cc(Cl)c3cccnc3c2O)cc1` (stereo not given) the figure was 88%.
`COCCCn1c(=O)c2sccc2n2c(CCCC(=O)Nc3ccc(F)c(F)c3)nnc12`: the survival was 83%.
As for `CCC1=Nc2cc(C(=O)NC3CCC(C)CC3)ccc2Sc2ccc(C)cc21` (stereo not given), the survival is 39% (active).
With `CCCCCNC(=O)CCCCCn1c(=O)[nH]c2ccsc2c1=O`, the survival is 81%.
On to `COc1nnc(-c2ccc(N3CCCCC3)c(NC(=O)c3ccc(C)cc3)c2)c2ccccc12`, for which the survival was 26% (active).
For `CCn1cc2nc(SCc3ccc(C)cc3)n(CCc3ccccc3)c(=O)c2n1` the value was 78%; for `Clc1ccccc1Cn1cccc1C1=NC(Cc2ccccc2)CO1` (stereo not given), 40% (active); for `CCc1cccc(NC(=O)C2CCCN(c3ncccn3)C2)c1` (stereo not given), 80%.
For the compound `CCc1cc(C(=O)Nc2c(C)nn(Cc3ccccc3Cl)c2C)no1`, the survival is 69%.
With `Cc1ccc(C)c(N2CCN(S(=O)(=O)c3ccc4c(c3)CC(=O)N4C)CC2)c1` the figure was 125%; with `Cc1ccc(-c2nc3ccccc3n3c(-c4ccccc4)c4c(=O)n(C)c(=O)n(C)c4c23)cc1`, 97%; with `Cc1ccc(CNC(=O)CCC(=O)N2Cc3ccccc3Oc3ncccc32)cc1`, 71%.
With `COc1ccc(CNC(=O)c2cc3c(s2)-c2c(C)cccc2OC3)cc1`, the survival is 87%.
With `Cc1ccc(-c2noc(-c3cccnc3NCc3ccco3)n2)cc1`, the survival is 65%.
For `COc1cccc(CNC(=O)CSc2nc3ccccc3nc2Cc2ccccc2)c1`, the survival was 69%.
For `COc1ccc(C2CC(=O)c3cc(-c4nc(-c5cccc([N+](=O)[O-])c5)cs4)c(=O)n(-c4ccc(C)c(C)c4)c3C2)cc1` (stereo not given) the value was 156%; for `Cc1cccc(C(=O)N2CCc3cc(CNS(=O)(=O)c4cccs4)ccc32)c1`, 74%.
As for `O=C(Cn1c(-c2cccs2)cc2cc(Cl)ccc21)N1CCN(c2ccccc2)CC1`, the survival was 78%.
Turning to `CCN(Cc1nc(-c2cccc(C)c2)no1)S(=O)(=O)c1ccc(C)cc1`, the survival is 43% (active).
`COc1ccc(NC(=O)Cn2nc(-c3ccccc3)c3cnc4ccc(C)cc4c32)cc1`: the survival was 63%.
As for `COCCN(Cc1ccco1)C(=O)c1cc2c(Cl)nc3ccc(C)cc3c2s1`, the survival is 92%.
With `CC1=C(C(=O)Nc2ccccc2C)C(c2ccccc2O)NC(=S)N1` (stereo not given), the survival was 103%.
With `O=C(Nc1ccc(Cl)cc1)N1CCC(c2ccccc2)C1` (stereo not given) the figure was 67%.
On to `COc1ccc(C2CC(=O)c3c([nH]c(C(=O)OC4CCCCCC4)c3C)C2)cc1` (stereo not given), for which the survival was 79%.
With `CCOC(=O)c1ccc(N2C(=O)c3n[nH]c(-c4cccs4)c3C2c2ccc(OC)cc2OC)cc1` (stereo not given) the figure was 76%; with `CCCCC1CCC(C(=O)N2CC(=O)Nc3ccc(Br)cc3C2c2ccc(F)cc2)CC1` (stereo not given), 55%.
In the case of `COc1ccc2[nH]c(=O)c(CN(C3CCCC3)S(=O)(=O)c3cccc4nsnc34)cc2c1`, the survival is 96%.
With `COC(=O)c1ccccc1NC(=O)C1=C(C)C(=O)OC12CCC(C)CC2` (stereo not given), the survival was -23% (active).
With `Cc1ccc2nc(CSc3nnc(NC(=O)COc4ccccc4F)s3)cc(=O)n2c1` the figure was 70%; with `Cc1cccc2nc(-c3ccccn3)c(Nc3ccc(F)cc3)n12`, -9% (active); with `CCOC(=O)c1cnc(-c2ccccc2)nc1Nc1ccc(C)cc1`, 90%.
For `CCOC(=O)c1cc(OC(=O)c2ccc(OC)c(OC)c2)n(-c2ccccc2)n1`, the survival was 67%.
Regarding `COc1ccc2c(c1)c(CC(=O)Nc1cc(C)c(OC)c(C)c1)c(C)n2C(=O)c1ccc(Cl)cc1`, the survival was 71%.
As to `CCSc1nnc2n(-c3cccc(C)c3)c(=O)c3c4c(sc3n12)CCCC4`, the survival was 71%.
`Cc1ccc(-c2nc(C)c(CCNC(=O)C(=O)Nc3ccc(C)c(Cl)c3)s2)cc1`: the survival was 74%.
For `O=C(CN1CCCN(Cc2ccccc2Cl)S1(=O)=O)NCc1ccccc1` the value was 94%; for `OC1CN=C2C=CC=CN2C1` (stereo not given), 89%.
With `COc1ccc(Cl)cc1NS(=O)(=O)c1ccc2c(c1)NC(=O)CC(=O)N2` the figure was 88%; with `CCOC(=O)c1cnc(SCC)[nH]c1=O`, 41% (active).
Turning to `COc1ccc(-c2nc3ccccc3o2)cc1NC(=O)c1ccc(N2CCC(C)CC2)c([N+](=O)[O-])c1`, the survival is 66%.
For `CCOc1ccc2oc(=O)cc(CN3CCN(C(=O)c4cccc(Cl)c4)CC3)c2c1` the value was 66%.
`CSc1nc2sc3c(c2c(=O)n1-c1ccc(C)cc1)CCCC3`: the survival is 39% (active).
`CC(C)Oc1cccc(C(=O)Nc2ccc3oc(-c4cccc(Cl)c4)nc3c2)c1`: the survival was 28% (active).
For `Cc1ccc(Cn2c(-c3ccccc3)nc3ccccc32)cc1` the value was -2% (active); for `Fc1ccc(-n2ncc3c(Nc4ccc5c(c4)OCCO5)ncnc32)cc1`, 97%; for `CC(=O)N1CCc2cc(Br)cc(S(=O)(=O)CCC(=O)N3CCN(c4ccccc4Cl)CC3)c21`, 61%.
`COc1ccc2c(c1)-c1nc(NC(=O)c3cccc(Br)c3)sc1CC2`: the survival was 51%.
Take `CCOC(=O)CSc1nc2ccccc2c(=O)n1-c1ccc(C(=O)NCCOC)cc1`: the survival was 96%.
Take `COc1ccc(-c2cc(C(=O)Nc3c(C)n(C)n(-c4ccccc4)c3=O)no2)cc1OC`: the survival is 59%.
As for `O=C(NCCCN1CCN(c2ccccc2)CC1)c1ccc2nc(Cc3ccccc3)oc2c1`, the survival was 92%.
On to `Cc1c(C)n(Cc2ccccc2)c2ccc(C(=O)NC(C)c3ccccc3)cc12` (stereo not given), for which the survival was 78%.
For `CCOc1ccccc1NC(=O)c1c(NC(=O)c2cccc(C)c2)sc2c1CCC2`, the survival was 74%.
As for `Cc1cc(-c2ccc(C)c(S(=O)(=O)Nc3cccc(C)n3)c2)on1`, the survival is 75%.
For `CNC(=O)C1CCC(Cn2c(=O)c3sccc3n(Cc3cc(C)ccc3C)c2=O)CC1` (stereo not given), the survival is 47% (active).
As for `Cc1ccc(Cl)cc1NC(=O)/C(C#N)=C\c1cn(Cc2ccc(F)cc2)c2ccccc12`, the survival was 98%.
With `Cc1ccc(NC(=O)c2sc3nc(-c4ccncc4)ccc3c2N)cc1`, the survival was 131%.
On to `Cc1ccc2oc(C(=O)Nc3ccc(S(=O)(=O)Nc4ncccn4)cc3)cc(=O)c2c1`, for which the survival was 70%.
For the compound `CSc1nc(=O)c2c(n1C)NC(=O)CC2c1ccccc1OC(C)C` (stereo not given), the survival was 46%.
As to `CCOC(=O)c1cc(C)n(CC2CCC(C(=O)Nc3ccc(Cl)cc3)CC2)c1C` (stereo not given), the survival was 46% (active).
Take `Cc1cccc(N(C)C(=O)C(Cc2ccccc2)NS(=O)(=O)c2cccc3nsnc23)c1` (stereo not given): the survival was 74%.
In the case of `CCOc1ccc(CCNC(=O)c2ccc(CSCc3ccccc3C)o2)cc1OCC`, the survival was 112%.
As for `CCOC(=O)c1nc(Nc2ccc(C(=O)OCC(C)C)cc2)c2ccccc2n1`, the survival was 61%.
As to `Cc1cc(C)cc(OCC(=O)Nc2nc(-c3ccc(F)cc3)ns2)c1`, the survival is 89%.
With `O=[N+]([O-])c1cc(-c2nc(-c3ccncc3)no2)ccc1NCc1ccccc1`, the survival was 109%.
For `CCCCNC(=O)CSc1nc2n[nH]c(C)c2c(=N)n1-c1ccccc1CC` the value was 89%.

The values are drawn from PubChem BioAssay AID463173 (ICCB-Longwood Screening Facility, Harvard Medical School, 2010).
